Screens deposited in PubChem BioAssay by several laboratories.
In the library only some 3% were active in any assay of this set; here they are far more common.
FBA Mtb inh = Mtb fructose-bisphosphate aldolase inhibition; P9WQA3; purified M. tuberculosis FBA, fluorescence read-out; inhibition, % at 1 µM; 360,000 tested, 2.3% active;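 note: 0% = vehicle and 100% = reference inhibitor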
Target sequence (P9WQA3 whole entry, looked up): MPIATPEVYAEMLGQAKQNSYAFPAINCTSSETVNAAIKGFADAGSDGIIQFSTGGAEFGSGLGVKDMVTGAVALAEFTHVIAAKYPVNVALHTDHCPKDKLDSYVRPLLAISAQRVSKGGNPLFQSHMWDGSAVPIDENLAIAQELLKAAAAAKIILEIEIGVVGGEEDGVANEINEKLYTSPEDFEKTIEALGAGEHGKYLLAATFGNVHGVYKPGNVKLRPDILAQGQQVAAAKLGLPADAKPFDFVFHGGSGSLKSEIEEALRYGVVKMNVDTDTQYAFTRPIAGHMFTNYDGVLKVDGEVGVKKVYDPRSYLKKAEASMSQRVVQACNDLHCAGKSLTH
Rv3671c inh = inhibitors of M. tuberculosis serine protease Rv3671c; P9WHR9; inhibition, % at 5.96 µM; 320,000 tested, 0.048% active; AID 2606; in the data active = inhibition above about 38%;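 note: extracellular domain of Rv3671c used as enzyme; 0% = enzyme with DMSO and 100% = no enzyme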
FadD28 binding = blocks FadD28 binding to the bisubstrate probe | inhibition, % at 12.5 µM | AID 588549 | 360,000 tested, 0.22% active | fluorescence polarization; in the data active = inhibition above about 8.5%, passing the limit was not always enough
Mtb BioA inh = blocks M. tuberculosis BioA enzyme activity; purified M. tuberculosis BioA enzyme, plate reader; inhibition, % at 9.99 µM; 360,000 tested, 0.096% active; AID 602481; in the data active = inhibition above about 40%
GDH-TPI counter-1 = counter-screen for M. tuberculosis FBA inhibitors: GDH-TPI coupled enzymes; GDH-TPI coupled enzyme counterscreen, NADH absorbance; inhibition, % at 4.8 µM; 360,000 tested, 1.2% active; AID 588335; in the data active = inhibition above about 30%;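 note: 0% = DMSO wells and 100% = wells lacking the enzyme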
Mtb FBA confirm = Mtb FBA inhibition, confirmed. shares compounds with FBA Mtb inh. purified M. tuberculosis FBA, fluorescence read-out. inhibition, % at 1 µM. 5,600 tested, 78% active. AID 651616;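 note: 0% = vehicle wells and 100% = reference inhibitor wells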
GDH-TPI counter-2 = GDH-TPI inhibition counter-screen for FBA inhibitors | shares compounds with FBA Mtb inh | GDH-TPI coupled enzyme counterscreen, fluorescence | inhibition, % at 1 µM | 5,600 tested, 81% active | AID 652141; in the data active = inhibition above about 10%
An asterisk follows results filed as active. Cut-off read from the data, not from the text of the source, unless noted: active = inhibition above about 27%; inactive = the rest.

`CCN(CC)S(=O)(=O)c1ccc(C(=O)OCC(=O)Nc2ccc(-c3nc4ccc(C)cc4s3)cc2)cc1` gave FBA Mtb inh 28*, Rv3671c inh -6, FadD28 binding -2, Mtb BioA inh -1, GDH-TPI counter-1 18, Mtb FBA confirm -2 and GDH-TPI counter-2 -2.
Cc1cccc(S(=O)(=O)N[C@H]2CC[C@H](CCNC(=O)c3cnccn3)O[C@@H]2CO)c1 was read as Mtb BioA inh 1.
For COCCNC(=O)/C(C#N)=C/c1c(N2CCN(c3cccc(Cl)c3)CC2)nc2c(C)cccn2c1=O the results were FBA Mtb inh 69*, Rv3671c inh -6, FadD28 binding -3, Mtb BioA inh -1, GDH-TPI counter-1 -1, Mtb FBA confirm 165* and GDH-TPI counter-2 124*.
`Cn1c(C(=O)NCCCN2CCCC2=O)cc2c(=O)n(C)c3ccccc3c21` gave FBA Mtb inh 11, Rv3671c inh 4, FadD28 binding -3, Mtb BioA inh 2 and GDH-TPI counter-1 -14.
Screening O=C1CS(=O)(=O)N(Cc2cccc(F)c2)c2ccc(Br)cc21 returned FBA Mtb inh 4, Rv3671c inh -67, FadD28 binding -3, Mtb BioA inh -3 and GDH-TPI counter-1 5.
CCCCCOC(=O)Cc1c(O)c2ccccc2[nH]c1=O was read as FBA Mtb inh 13, Rv3671c inh 3, FadD28 binding -1, Mtb BioA inh 0 and GDH-TPI counter-1 -14.
Screening CC=Cc1ccc2n(c1=O)C[C@@H]1[C@@H](CO)[C@H](C(=O)NCC3CC3)N(C(=O)C3CCOCC3)[C@H]21 (mixture of isomers) returned Mtb BioA inh -1.
COC(=O)C1CCN(C(=O)COC(=O)c2oc3ccc(OC)cc3c2C)CC1 was read as FBA Mtb inh 51*, Rv3671c inh -3, FadD28 binding -2, Mtb BioA inh -1, GDH-TPI counter-1 2, Mtb FBA confirm 108* and GDH-TPI counter-2 103*.
For CCCn1c(=O)[nH]c(=O)c2c(C(=O)OCC)cc(-c3cccs3)nc21 the results were FBA Mtb inh 89*, Rv3671c inh 3, FadD28 binding 1, Mtb BioA inh -1, GDH-TPI counter-1 9, Mtb FBA confirm 100* and GDH-TPI counter-2 87*.
For Cc1ccc(C2C=C(c3ccccc3OC(F)F)Nc3ncnn32)cc1 (stereo unspecified) the results were FBA Mtb inh 32*, Rv3671c inh -9, FadD28 binding -1, Mtb BioA inh 1, GDH-TPI counter-1 13, Mtb FBA confirm 70* and GDH-TPI counter-2 68*.
Screening CCCN(C)C[C@H]1OCCCC[C@@H](C)Oc2ccc(NC(=O)Nc3ccccc3)cc2C(=O)N([C@H](C)CO)C[C@@H]1C returned Mtb BioA inh -1.
`N#C/C(=C/c1ccccc1)C(=O)NCc1ccccc1` gave FBA Mtb inh 2, Rv3671c inh 7, FadD28 binding -2, Mtb BioA inh 0 and GDH-TPI counter-1 4.
For Cc1ccc2nc(-c3ccc4c(c3)OCCO4)cn2c1 the results were FBA Mtb inh 62*, Rv3671c inh -6, FadD28 binding -2, Mtb BioA inh 1, GDH-TPI counter-1 13, Mtb FBA confirm 195* and GDH-TPI counter-2 141*.
For N#Cc1cc2c([nH]c1=S)CCCC2 the results were FBA Mtb inh 2, Rv3671c inh -8, FadD28 binding -2 and GDH-TPI counter-1 2.
Screening c1cc(-c2ccc(N3CCOCC3)cc2)n2cnnc2c1 returned FBA Mtb inh 92*, FadD28 binding -4, Mtb BioA inh 13, GDH-TPI counter-1 18, Mtb FBA confirm 174* and GDH-TPI counter-2 151*.
Screening O=C(Nc1nc2nc(-c3ccccc3)cc(-c3ccccc3)n2n1)c1ccco1 returned FBA Mtb inh 43*, Rv3671c inh -19, FadD28 binding 0, Mtb BioA inh -3, GDH-TPI counter-1 28, Mtb FBA confirm 132* and GDH-TPI counter-2 98*.
`CC(C)Oc1ncnc2c1[nH]c1ccccc12` gave FBA Mtb inh 33*, Rv3671c inh 2, FadD28 binding -2, Mtb BioA inh 2, GDH-TPI counter-1 -7, Mtb FBA confirm 165* and GDH-TPI counter-2 130*.
Screening COc1cccc(-c2cnc3cccnn23)c1 returned FBA Mtb inh 53*, FadD28 binding -2, Mtb BioA inh 1, GDH-TPI counter-1 -3, Mtb FBA confirm 97* and GDH-TPI counter-2 69*.
`Cc1cccc(NC(=S)NC(NC(=O)c2ccco2)C(Cl)(Cl)Cl)c1` (stereo unspecified) gave FBA Mtb inh 74*, Rv3671c inh -3, FadD28 binding -4, Mtb BioA inh 1, GDH-TPI counter-1 17, Mtb FBA confirm 89* and GDH-TPI counter-2 95*.
COc1ccc(Cc2[nH]n3c(=O)cc(C(C)C)nc3c2-c2ccccc2)cc1 was read as FBA Mtb inh 17, Rv3671c inh 4, FadD28 binding -1 and GDH-TPI counter-1 8.
CCOC(=O)c1c(NC(=O)C2C3C=CC(C3)C2C(=O)O)sc2c1CCC(CC)C2 (stereo unspecified) was read as FBA Mtb inh 34*, Rv3671c inh -4, FadD28 binding 2, GDH-TPI counter-1 14, Mtb FBA confirm -1 and GDH-TPI counter-2 2.
Nc1ccccc1C(=O)NCCCN1CCOCC1 was read as FBA Mtb inh 67*, Rv3671c inh -5, FadD28 binding -1, Mtb BioA inh 0, GDH-TPI counter-1 9, Mtb FBA confirm 76* and GDH-TPI counter-2 76*.
`O=C(NC1CCCCC1)c1cc(S(=O)(=O)N2CCCC2)ccc1Cl` gave FBA Mtb inh 104*, Rv3671c inh 1, FadD28 binding -4, Mtb BioA inh -2, GDH-TPI counter-1 0, Mtb FBA confirm 77* and GDH-TPI counter-2 58*.
For C[C@@H]1CCCCO[C@@H](CN(C)C(=O)CCC(F)(F)F)[C@H](C)CN([C@H](C)CO)C(=O)c2cc(NS(=O)(=O)c3cn(C)cn3)ccc2O1 the results were Mtb BioA inh 0.
`O=c1c2ccccc2nc(-c2ccccc2)n1-c1ccccc1` gave FBA Mtb inh 2, Rv3671c inh 6, FadD28 binding -3, Mtb BioA inh 2 and GDH-TPI counter-1 13.
For Cc1ccccc1-c1ccc2c(c1)O[C@@H](CN(C)C(=O)Nc1ccc(F)cc1)[C@@H](C)CN([C@@H](C)CO)S2(=O)=O the results were Mtb BioA inh -2.
`CC(/C=C/c1ccc(N(C)C)cc1)=N/N=C1/NC(=O)CC(C(=O)Nc2ccc(Cl)cc2)S1` (stereo unspecified) gave FBA Mtb inh -8, Rv3671c inh 17, FadD28 binding -2, Mtb BioA inh -1 and GDH-TPI counter-1 27.
`Cc1cccn2c(=O)c(C=Nc3ccccc3)c(NCCO)nc12` gave FBA Mtb inh 39*, Rv3671c inh 1, FadD28 binding -4, Mtb BioA inh -1, GDH-TPI counter-1 22, Mtb FBA confirm 7 and GDH-TPI counter-2 -2.
For CCOc1ccc(/C=N/NC(=S)NC2CC3CCC2C3)cc1 (stereo unspecified) the results were FBA Mtb inh 31*, Rv3671c inh 2, FadD28 binding 0, Mtb BioA inh 1, GDH-TPI counter-1 1, Mtb FBA confirm -3 and GDH-TPI counter-2 -4.
C[C@@H]1CN([C@@H](C)CO)C(=O)c2cc(NS(=O)(=O)c3cn(C)cn3)ccc2O[C@@H]1CN(C)S(=O)(=O)c1ccc(Cl)cc1 was read as Mtb BioA inh -2.
